From PubChem BioAssay
Where “and” joins values, the source holds several entries; their conditions need not be identical. Equal entries are not always repeated. Some structures have more than one record in an assay (separate samples or runs), and their calls can disagree. Calls of active or inactive are those of the source.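 Rule for the calls, unless noted: active = inhibition at or above 50% relative to wild type and mutant plate controls; inactive = inhibition below 50%.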

Key:
[1] = inhibitors of TNFa-induced NFkB p65 translocation, primary screen, imaging, HUVEC, MLSMR starter and 10KST1 sets (AID 438;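 active = inhibition above 20% together with a positive visual image hit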;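 note: compound added about 3h40 before a 20 min TNFalpha stimulation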;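 for inhibition: signal is the nuclear over cytoplasmic p65 intensity ratio per well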); settings: HUVEC TNFa-induced p65 nuclear translocation; cell count: measured here: nuclei count (cytotoxicity indicator), at 2.08 µM; inhibition: at 2 µM, stronger effect = higher value, 0% TNFa-plus-vehicle, 100% no-TNFa wells
[2] = reduction of polyQ htt aggregates in cells – imaging, exon1htt(103Q)mCFP cells, high-content imaging, primary screen (AID 483;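 active = visual image review flags a hit and inhibition of aggregation exceeds 20%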;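 note: compound exposure lasted 3 days before fixation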;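 for nuclei count: percent of the per-plate median nuclei count of sample wells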); settings: exon1htt(103Q)mCFP cell line, aggregate imaging, at 2 µM; inhibition of aggregation: stronger effect = higher value; nuclei count: measured here: cell count, toxicity
[3] = endothelial E-selectin expression blockers – imaging, HUVEC, immunofluorescence, MLSMR starter and 10KST1 sets, primary screen (AID 487;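 active = visually confirmed hit in the image check and inhibition above 20%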;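 for inhibition: signal is fraction of cell area covered by stained E-selectin grains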;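 for nuclei count: 100% = median nuclei count of all wells on the same plate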); settings: HUVEC TNFalpha-induced E-selectin immunofluorescence imaging, at 2 µM; inhibition: stronger effect = higher value; nuclei count: measured here: cell number, toxicity
[4] = Primary imaging screen for DUSP6 inhibitors that restore phospho-Erk in transfected HeLa cells, chemical complementation (AID 609;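 active = compounds giving at least 50% inhibition in the cell-based MKP-3 phosphatase rescue imaging test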;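 for inhibition: phospho-Erk level distribution per well compared with pooled transfected vehicle control wells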); settings: HeLa MKP-3 transfected, phospho-Erk imaging KS statistic, at 10 µM, cells stimulated with TPA for 15 min
[5] = biological target: Dual specificity protein phosphatase 6 (Homo sapiens) (UniProt Q16828); experiment: as above; settings: HeLa MKP-3 transfected, phospho-Erk imaging KS statistic; at 10 µM; stronger effect = higher value; cells stimulated with TPA for 15 min
Sequence of Dual specificity protein phosphatase 6 (Homo sapiens) (Q16828 whole entry, looked up): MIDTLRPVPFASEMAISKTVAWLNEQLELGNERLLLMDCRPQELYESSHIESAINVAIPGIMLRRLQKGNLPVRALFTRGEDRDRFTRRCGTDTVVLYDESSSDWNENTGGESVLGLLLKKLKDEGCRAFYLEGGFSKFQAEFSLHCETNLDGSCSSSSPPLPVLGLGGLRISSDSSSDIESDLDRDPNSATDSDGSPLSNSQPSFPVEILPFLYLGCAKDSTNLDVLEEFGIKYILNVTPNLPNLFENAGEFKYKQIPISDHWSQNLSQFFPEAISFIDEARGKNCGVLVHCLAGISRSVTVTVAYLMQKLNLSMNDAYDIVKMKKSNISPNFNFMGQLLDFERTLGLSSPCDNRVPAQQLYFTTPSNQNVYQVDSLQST

[6] = biological target: Voltage-gated potassium channel subunit beta-2 (Rattus norvegicus) (UniProt P62483); experiment: inhibitors of rat Kvbeta2 reductase activity – biochemical, NADPH fluorescence, primary screen (AID 622;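 active = fluorescence slope higher than the sample average by over 3 SD, cut at about -0.22 in these data, passing the limit was not always enough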;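 note: slope of raw intensity against log time taken from 70 to 1610 s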); settings: recombinant KvBeta, 4-cyanobenzaldehyde reduction, at 10 µM, stronger effect = higher value
Sequence of Voltage-gated potassium channel subunit beta-2 (Rattus norvegicus) (P62483 whole entry, looked up): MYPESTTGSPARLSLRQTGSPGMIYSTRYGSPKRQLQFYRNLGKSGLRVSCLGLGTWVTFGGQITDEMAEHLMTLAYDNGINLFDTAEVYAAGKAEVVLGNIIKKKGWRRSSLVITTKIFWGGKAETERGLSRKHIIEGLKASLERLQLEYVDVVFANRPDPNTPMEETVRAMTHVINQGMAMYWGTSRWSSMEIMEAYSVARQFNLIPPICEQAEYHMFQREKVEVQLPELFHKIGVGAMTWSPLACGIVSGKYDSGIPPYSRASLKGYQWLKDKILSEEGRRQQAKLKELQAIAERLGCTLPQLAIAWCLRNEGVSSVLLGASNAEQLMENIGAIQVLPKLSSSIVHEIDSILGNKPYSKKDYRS

[7] = biological target: Voltage-gated potassium channel subunit beta-2 (Rattus norvegicus) (UniProt P62483); experiment: enhancers of rat Kvbeta2 NADPH turnover – biochemical, NADPH fluorescence, primary screen (AID 623;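 active = NADPH fluorescence slope more negative than the mean of all samples by about 3 SD, 99.7% confidence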;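 note: fluorescence intensity change per second fitted from 20 to 320 s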); settings: Recombinant KvBeta, NADPH fluorescence decrease slope, 10 min; at 10 µM; stronger effect = lower value
[8] = biological target: Alpha-2C adrenergic receptor (Homo sapiens) (UniProt P18825); experiment: compounds altering alpha2C-coupled GIRK flux – cell-based, HEK293 alpha2C/GIRK1/2, thallium flux, primary screen (AID 624;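 active = fluorescence slope after compound addition differing from the mean of all screened samples at 99.7% confidence, in either direction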;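 note: slope of fluorescence ratio to pre-addition baseline per second over 15 to 24 s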); settings: thallium flux BTC fluorescence, at 10 µM, actives lie on both sides
Sequence of Alpha-2C adrenergic receptor (Homo sapiens) (P18825 whole entry, looked up): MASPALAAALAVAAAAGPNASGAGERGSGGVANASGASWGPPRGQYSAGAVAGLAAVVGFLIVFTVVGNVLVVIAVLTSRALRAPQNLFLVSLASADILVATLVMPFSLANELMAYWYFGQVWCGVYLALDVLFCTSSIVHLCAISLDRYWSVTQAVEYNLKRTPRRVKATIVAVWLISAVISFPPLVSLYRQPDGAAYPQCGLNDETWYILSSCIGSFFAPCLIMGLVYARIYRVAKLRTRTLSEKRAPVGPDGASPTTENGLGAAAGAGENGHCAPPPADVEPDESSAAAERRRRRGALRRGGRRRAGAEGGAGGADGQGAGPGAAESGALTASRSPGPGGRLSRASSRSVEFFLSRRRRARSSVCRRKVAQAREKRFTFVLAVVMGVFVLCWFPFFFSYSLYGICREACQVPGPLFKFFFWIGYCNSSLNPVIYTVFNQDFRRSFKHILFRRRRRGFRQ

[9] = inhibitors of larval lipid processing in zebrafish, primary screen, whole organism, PED6 fluorescence, gall bladder and intestine (AID 686;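 active = a full or partial loss of lipid-probe fluorescence in the fish gall bladder, intestine or both, judged by eye; inactive = no fluorescence loss, or compound toxic to the fish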;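 note: larvae 5 to 7 days old with five fish per well; signal comes from phospholipase A2 cleavage of quenched PED6 carried via bile; overnight exposure to compound and PED6 before scoring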); settings: Zebrafish larvae PED6 lipid processing, fluorescence scoring; screened at 20 µM (by protocol)
[10] = loss of swimming-algae plug formation – whole organism, Chlamydomonas reinhardtii, WT vs cilia-less mutant, absorbance, 96-well, primary screen (AID 463189); settings: Chlamydomonas reinhardtii gravitaxis, OD600 absorbance, 2 days; at 10 µM; stronger effect = higher value;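 note: 0% = wild type cc124 cells in DMSO and 100% = ciliumless bld1 mutant cells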
[11] = blockers of RIG-like receptor reporter activation – cell-based, Sendai virus stimulus, luciferase, 10K MLSCN set, TLR/RLR signaling modifier project, primary screen (AID 602276;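 active = inhibition at or above 50% at 10 µM; inactive = inhibition below 50%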;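 note: firefly luciferase from ISG56 promoter only with Renilla not read in this screen; 0% = Sendai virus plus DMSO and 100% = medium plus DMSO without virus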); settings: HEK293 RL24 IRF3 luciferase reporter, at 10 µM, stronger effect = higher value
[12] = TLR3 IRF3 reporter activation blockers – cell-based, poly I:C stimulus, luciferase, 10K MLSCN set, primary screen (AID 602277;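 active = inhibition of the reporter signal at or above 50%; inactive = inhibition below 50%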); settings: HEK293-TLR3 RL24 IRF3 luciferase reporter, at 10 µM, stronger effect = higher value
[13] = measured here: cell density z-score
[14] = measured here: nuclear c-Myc green intensity z-score
[15] = measured here: nuclear pErk red intensity z-score, stronger effect = higher value

Row | SMILES | cell count [1] | inhibition [1] | inhibition of aggregation [2] | nuclei count [2] | inhibition [3] | nuclei count [3] | z-score [4, 13] | z-score [4, 14] | z-score [4, 15] | inhibition [5] | fluorescence slope [6] | NADPH fluorescence slope [7] | slope [8] | outcome [9] | inhibition [10] | inhibition [11] | inhibition [12]
1 | CCN(CC)CCNC(=O)c1cc(Cl)c(N)cc1OC | 552 | -4.5% (inactive) | 5.6% (inactive) | 106% | -17.3% (inactive) | 120% | 0.156 | -0.776 | 0.343 | -0.493% (inactive) | -0.444 (inactive) | 4.3e-05 (inactive) | 0.00461 (inactive) | inactive | 8.75% (inactive) and -3.64% (inactive) | -8.87% (inactive) | 30.5% (inactive)
2 | CN1CCN(CCCN2c3ccccc3Sc3ccc(Cl)cc32)CC1 | 625 | -0.8% (inactive) | 6.1% (inactive) | 98.7% | -67.5% (inactive) | 115% | 0.0938 | 1.34 | 0.8 | 30.1% (inactive) | -0.449 (inactive) | 1.3e-05 (inactive) | 0.00441 (inactive) | inactive | 96.7% (active) and 24.7% (inactive) | 17.3% (inactive) | 22.7% (inactive)
3 | CC1=C(C)C(=O)C(CCCCC#CCCCC#CCO)=C(C)C1=O | 531 | 4.4% (inactive) | 9.6% (inactive) | 95.5% | -112% (inactive) | 108% | 0.752 | -0.729 | -1.42 | 19.2% (inactive) | -0.452 (inactive) | -2.1e-05 (inactive) | 0.00343 (inactive) | inactive | -6.32% (inactive) and 57.1% (active) | 14.4% (inactive) | 32.8% (inactive)
4 | COc1ccccc1N1CCN(CC(O)COc2cccc3ccccc23)CC1 (stereo not given) | 617 | -3.6% (inactive) | -18.7% (inactive) | 108% | -26.2% (inactive) | 107% | 0.673 | -1.31 | -2.39 | 8% (inactive) | -0.431 (inactive) | -7.7e-05 (inactive) | 0.00349 (inactive) | inactive | 7.05% (inactive) and 42.9% (inactive) | 16.5% (inactive) | 36.9% (inactive)
5 | C=CCn1c(SCC#N)nc2c(c1=O)C(C)(C)Cc1ccccc1-2 | 648 | -0.1% (inactive) | 11.6% (inactive) | 107% | -30.9% (inactive) | 136% | 1.4 | 0.411 | -0.925 | 34.8% (inactive) | -0.315 (inactive) | -5.8e-06 (inactive) | 0.00525 (inactive) | inactive | 104% (active) | -4.84% (inactive) | 6.72% (inactive)
6 | OCCN1CCN(CCCN2c3ccccc3Sc3ccc(Cl)cc32)CC1 | 705 | -3% (inactive) | -20.6% (inactive) | 109% | -112% (inactive) | 130% | -0.393 | 0.625 | 2.66 | 3.45% (inactive) | -0.46 (inactive) | -5.7e-05 (inactive) | 0.0036 (inactive) | inactive | 3.48% (inactive) and 164% (active) | 17.3% (inactive) | 40.7% (inactive)
7 | Nc1ncnc2c1ncn2[C@@H]1O[C@H](CO)[C@@H](O)[C@H]1O | 562 | -1.7% (inactive) | -15.3% (inactive) | 101% | -40.5% (inactive) | 128% | 0.315 | -0.14 | 0.779 | -12.3% (inactive) | -0.453 (inactive) | -3.6e-05 (inactive) | 0.00542 (inactive) | inactive | -7.15% (inactive) | 11.2% (inactive) | 25.6% (inactive)
8 | Brc1c(NC2=NCCN2)ccc2nccnc12 | 621 | -4.8% (inactive) | -11.3% (inactive) | 104% | -58.7% (inactive) | 120% | -0.535 | 0.61 | 1.33 | 34.5% (inactive) | -0.534 (inactive) | 1.1e-06 (inactive) | 0.0151 (active) | inactive | 5.25% (inactive) and -5.37% (inactive) | 14% (inactive) | 28.8% (inactive)
9 | CCCC(CCC)C(=O)OC1C[C@H]2CC[C@@H](C1)[N+]2(C)C (stereo not given in full) | 587 | -4.2% (inactive) | 35.6% (inactive) | 88.1% | -72.6% (inactive) | 132% | 0.0581 | 0.732 | -0.0735 | 9.37% (inactive) | -0.488 (inactive) | -5e-05 (inactive) | 0.0052 (inactive) | inactive | 17.7% (inactive) | 18.2% (inactive) | 42.2% (inactive)
10 | CC(=O)Nc1ccccc1O | 675 | 0.8% (inactive) | 14.1% (inactive) | 106% | -84.6% (inactive) | 121% | -0.0756 | 0.873 | -0.0939 | 7.39% (inactive) | -0.439 (inactive) | -5.7e-05 (inactive) | 0.00449 (inactive) | inactive | -2.47% (inactive) | 13.6% (inactive) | 37.8% (inactive)
11 | CC(Cc1ccc(O)c(O)c1)C(C)Cc1ccc(O)c(O)c1 (stereo not given) | 641 | 12.1% (inactive) | -17.2% (inactive) | 100% | -62.1% (inactive) | 127% | 0.848 | 0.39 | -0.226 | 16.8% (inactive) | -0.504 (inactive) | -8.3e-05 (inactive) | 0.00569 (inactive) | inactive | -9.23% (inactive) | 3.4% (inactive) | -2.88% (inactive)
12 | CCN(CC)CCNC(=O)c1cc(S(C)(=O)=O)ccc1OC | 676 | -4.3% (inactive) | 0.8% (inactive) | 118% | -40% (inactive) | 137% | -1.16 | -0.48 | 0.595 | 1.48% (inactive) | -0.508 (inactive) | -3.1e-05 (inactive) | 0.00485 (inactive) | inactive | 3.78% (inactive) and -4.27% (inactive) | 21.3% (inactive) | 35.4% (inactive)
13 | CC(=O)OCC(=O)[C@H]1CC[C@H]2[C@@H]3CC=C4C[C@@H](O)CC[C@]4(C)[C@H]3CC[C@]12C | 586 | -9.5% (inactive) | 16.5% (inactive) | 99.7% | -22.1% (inactive) | 128% | 0.459 | 0.562 | -0.353 | 17.3% (inactive) | -0.45 (inactive) | -6.8e-05 (inactive) | 0.00533 (inactive) | inactive | 35% (inactive) | 9.44% (inactive) | 25.1% (inactive)
14 | CC1(C)Cc2c(C#N)c(SCCC#N)nc(N3CCOCC3)c2CS1 | 632 | -13% (inactive) | -5.8% (inactive) | 106% | -104% (inactive) | 132% | 0.7 | -1.52 | -1.34 | 28.6% (inactive) | -0.343 (inactive) | -8.5e-06 (inactive) | 0.0053 (inactive) | inactive | -1.16% (inactive) | 15.2% (inactive) | 18.7% (inactive)
15 | C[C@]12CCC(=O)C=C1CC[C@@H]1[C@@H]2C(=O)C[C@@]2(C)[C@H]1CC[C@]2(O)C(=O)CO | 603 | -6% (inactive) | 21.4% (inactive) | 102% | -119% (inactive) | 120% | -0.503 | -1.16 | 1.19 | -4.44% (inactive) | -0.503 (inactive) | -3.1e-05 (inactive) | 0.00463 (inactive) | inactive | -0.81% (inactive) and 2.73% (inactive) | 10.2% (inactive) | 21.1% (inactive)
16 | CC(C)NCC(O)COc1ccc(CCOCC2CC2)cc1 (stereo not given) | 564 | -5.6% (inactive) | 10.6% (inactive) | 102% | -146% (inactive) | 119% | -0.149 | 0.261 | 0.0924 | 1.48% (inactive) | -0.454 (inactive) | -2.4e-05 (inactive) | 0.0053 (inactive) | inactive | 7.04% (inactive) and 48.4% (inactive) | 12.5% (inactive) | 37.3% (inactive)
17 | Cc1ccc(C2/C(=C(/O)c3cnn(-c4ccccc4)c3C)C(=O)C(=O)N2CCN2CCOCC2)o1 (stereo not given) | 520 | -2.8% (inactive) | 10.2% (inactive) | 100% | -56.6% (inactive) | 126% | -0.925 | 1.9 | -0.672 | -10.5% (inactive) | -0.531 (inactive) | -4.5e-05 (inactive) | 0.00497 (inactive) | inactive | -18.9% (inactive) | -28.4% (inactive) | -75.5% (inactive)
18 | O=C(O)CCN(CCC(=O)O)c1nnc(SCc2ccccc2)s1 | 428 | 4% (inactive) | -9.5% (inactive) | 108% | -187% (inactive) | 136% | 0.906 | -0.398 | -0.408 | -3.98% (inactive) | -0.393 (inactive) | -6e-05 (inactive) | 0.0059 (inactive) | inactive | -1.99% (inactive) | 18.7% (inactive) | 25.8% (inactive)
19 | CCOC(=O)CSc1nc(N)c2c3c(sc2n1)CCCC3 | 682 | -4.4% (inactive) | -8.1% (inactive) | 97.3% | 5.9% (inactive) | 146% | -0.0379 | 1.11 | -0.851 | -3.95% (inactive) | -0.363 (inactive) | -5.9e-05 (inactive) | 0.0064 (inactive) | inactive | -8.25% (inactive) | 12.5% (inactive) | 4.94% (inactive)
20 | CN1CCC(=C2c3ccccc3C=Cc3ccccc32)CC1 | 599 | -6% (inactive) | -5.2% (inactive) | 104% | -80% (inactive) | 131% | 0.654 | 1.45 | -1.1 | 9.37% (inactive) | -0.438 (inactive) | -6.6e-05 (inactive) | 0.00408 (inactive) | inactive; toxic | 12% (inactive) and 38.6% (inactive) | 18.4% (inactive) | 46.7% (inactive)
